# High-throughput results (PubChem)
# TDP1 inh: qHTS Assay for Inhibitors of Tyrosyl-DNA Phosphodiesterase (TDP1); Tyrosyl-DNA phosphodiesterase 1 (Homo sapiens), Q9NUW8; recombinant TDP1, AlphaScreen DNA substrate cleavage; Potency, µM (highest dose often 130 µM), actives largely listed as inhibitors; 350,000 compounds, 0.28% hits; AID 485290, 2010; note: nearly all actives have a fitted effect of over 40% in size
#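 Recombinant E. coli-expressed Tdp1 (1 nM) preincubated with compound 15 min at RT, then 5'-biotin/3'-phosphotyrosine-FITC DNA substrate (15 nM) added for 5 min. AlphaScreen beads (10 ug/ml) added, 10 min RT; tyrosine-FITC cleavage read as signal loss.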
# TDP1 cell CPT: qHTS for Inhibitors of human tyrosyl-DNA phosphodiesterase 1 (TDP1): qHTS in cells in presence of CPT. chicken DT40 Tdp1-/-;hTDP1 cells + 20 nM CPT, ATP luminescence, 48 h. Potency, µM (highest dose often 46.2 µM), most hits filed as inhibitors. 420,000 compounds, 12% hits. AID 686979, 2013; note: nearly all actives have a fitted effect of over 55% in size
#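 Chicken DT40 Tdp1-/- cells complemented with human TDP1, 400 cells/well, exposed to compounds plus 20 nM camptothecin for at least 48 h at 37 C; viability read as ATP content by CellTiter-Glo luminescence.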
# CtBP-E1A inh: qHTS Assay for Inhibitors of the CtBP/E1A Interaction; CtBP / adenovirus E1A interaction (AlphaScreen); AlphaScreen GST-E1A/His-CtBP binding, 1536-well; active compounds read low; activity change, % (test concentration not listed); 340,000 compounds, 0.49% hits; in the data active = activity change below about -65%; inconclusive = mostly about -30% to -63%
#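 In 5 uL wells, 23 nL compound meets equimolar GST-E1A and His-CtBP (5X stock 125 nM each) for 2 h, 37 °C. Beads (5X, 50 ug/mL) then 1 h, 37 °C, dark.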
# IL1B secr inh: qHTS for Inhibitors of Inflammasome Signaling: IL-1-beta AlphaLISA Primary Screen. THP-1 LPS/ATP IL-1B secretion, AlphaLISA, 16 h; active compounds read low. activity change, % at 57.5 µM. 360,000 compounds, 4.7% hits. AID 743279, 2014; in the data active = activity change below about -50%; inconclusive = mostly about -30% to -49%
#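 Secreted IL-1B measured by AlphaLISA bead assay after 16 h compound exposure of THP-1 cells; compounds (final up to 57.5 uM) added 1 h before LPS (250 ng/mL) and ATP (1.25 mM) stimulation; lower signal means less secretion.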
# TDP1 cell noCPT: qHTS for Inhibitors of human tyrosyl-DNA phosphodiesterase 1 (TDP1): qHTS in cells in absence of CPT | DT40 Tdp1-/- hTDP1 cells, no CPT, ATP luminescence, 48 h | Potency, µM (doses to about 46.2 µM), hits mostly inhibitors | 420,000 compounds, 15% hits | AID 686978, 2013; note: nearly all actives have a fitted effect of over 55% in size
#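 Chicken DT40 Tdp1-/- cells stably complemented with human TDP1 were seeded at 400 cells/well with DMSO in place of 20 nM camptothecin. After compound pinning, cells grew at least 48 hr at 37 °C; viability read by CellTiter-Glo luminescence.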
# Six1-Eya2 inh: qHTS Assay for Inhibitors of the Six1/Eya2 Interaction; Homeobox protein SIX1 (Homo sapiens) + Protein phosphatase EYA2 (Homo sapiens), …; AlphaScreen GST-Six1/His-Eya2 binding, biochemical; active compounds read low; activity change, % (concentration not given with the values); 360,000 compounds, 0.56% hits; AID 651725, 2012; in the data active = activity change below about -65%; inconclusive = mostly about -30% to -63%
# Target sequence (O00167 whole entry, looked up): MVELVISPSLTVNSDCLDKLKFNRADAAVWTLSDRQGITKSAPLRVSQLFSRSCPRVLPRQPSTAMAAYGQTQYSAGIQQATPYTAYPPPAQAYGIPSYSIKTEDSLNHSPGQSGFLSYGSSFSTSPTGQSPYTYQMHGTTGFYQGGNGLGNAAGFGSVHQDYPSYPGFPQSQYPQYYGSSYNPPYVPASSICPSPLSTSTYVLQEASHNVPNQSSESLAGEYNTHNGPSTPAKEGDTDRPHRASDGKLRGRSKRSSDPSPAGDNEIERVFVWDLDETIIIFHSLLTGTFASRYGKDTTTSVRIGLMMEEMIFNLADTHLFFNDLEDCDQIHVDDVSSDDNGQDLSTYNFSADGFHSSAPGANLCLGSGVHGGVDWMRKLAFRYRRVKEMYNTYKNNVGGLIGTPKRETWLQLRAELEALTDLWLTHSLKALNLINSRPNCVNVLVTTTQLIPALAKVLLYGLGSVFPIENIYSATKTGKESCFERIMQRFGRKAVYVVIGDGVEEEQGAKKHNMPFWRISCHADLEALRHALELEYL
# Target sequence (Q15475 whole entry, looked up): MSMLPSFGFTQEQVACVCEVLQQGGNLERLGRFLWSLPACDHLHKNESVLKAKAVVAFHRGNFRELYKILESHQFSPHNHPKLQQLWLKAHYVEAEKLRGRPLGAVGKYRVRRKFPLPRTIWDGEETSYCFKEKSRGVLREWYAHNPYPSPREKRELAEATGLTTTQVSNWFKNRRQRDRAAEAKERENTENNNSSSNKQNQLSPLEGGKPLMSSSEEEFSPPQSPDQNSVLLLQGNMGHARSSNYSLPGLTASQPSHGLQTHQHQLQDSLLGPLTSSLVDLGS
#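 Homogeneous AlphaScreen proximity assay pairing GST-Six1 with His-tagged Eya2 (added as 5X mix: 250 nM and 500 nM) in 50 mM Tris pH 8.0, 300 mM NaCl, 1 mM TCEP. Glutathione donor and nickel acceptor beads; 1 h, 37 °C, dark.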
# A number is an active result; . = inactive; ? = inconclusive; / = not tested or not shown; ! = not confirmed by another sample; [ ] = remark or other dose. Only some compounds are listed: those with a hit (about 18% of all), similar ones and a draw of the others. Unless noted, calls come from the whole dose curve; as a rule, active = well fitted curve in the direction sought with a large enough effect; inconclusive = small, poorly fitted or top-dose-only effect, or another doubt; inactive = no such curve, though single readings can be large; an effect the other way counts as inactive or inconclusive.
SMILES,TDP1 inh,TDP1 cell CPT,CtBP-E1A inh,IL1B secr inh,TDP1 cell noCPT,Six1-Eya2 inh
O=S(=O)(c1ccc(Cl)c(C(F)(F)F)c1)N1CCN(CC(O)COCC2CCCO2)CC1 (centres undefined),.,21µM,.,.,18µM,.
COc1ccc(-c2nc(NCCN(C)C)nc3ccsc23)c(C)c1,/,?,.,-53.2,?,.
Cc1cc(SCc2ccccc2Cl)nc(=O)[nH]1,.,.,/,.,.,.
COCCN1C(=O)c2[nH]nc(-c3c(C)cc(C)cc3O)c2C1c1cccc(O)c1 (centres undefined),.,?,/,/,?,/
O=C(N/N=C/c1cccs1)c1cc(C2CC2)nc2ccccc12,.,3.66µM,.,.,2.91µM,.
Cc1ccccc1COc1ccc(/C=C(\C#N)C(N)=O)cc1,.,.,.,.,.,.
CCCOc1ccc(C(=O)NNC(=S)NC(=O)c2ccccc2[N+](=O)[O-])cc1,/,10.3µM,.,.,10.3µM,.
COc1ccc(N(Cc2cccs2)C(=O)c2ccc(C(C)(C)C)cc2)cc1,.,?,/,/,?,/
O=C(Nc1nnc(-c2ccc3c(c2)CCCC3)o1)C1CCCCC1,.,14.6µM,.,.,?,.
O=C(O)C1=C(C2CCCCC2)C(=O)c2ccccc21,/,.,.,-55.3,.,.
Cc1ccc(NC(=O)c2cc([N+](=O)[O-])ccc2N2CCOCC2)cc1S(=O)(=O)N1CCOCC1,.,.,.,.,.,.
O=C1NC[C@H](c2ccccc2)OC(=O)[C@@H](Cc2ccc(F)cc2)C/C=C\C[C@H]1CC(=O)N(CCO)Cc1ccccc1,.,8.2µM,.,.,?,.
Cc1ccc(NC(=O)Nc2ccno2)cc1,.,?,/,.,16µM,.
O=C(NCCCCCCNC(=O)c1ccccc1O)c1ccccc1O,/,?,.,.,21µM,.
CCS(=O)(=O)N1Cc2ccccc2CC1C(=O)Nc1ccc(NC(C)=O)cc1 (centres undefined),.,.,.,.,.,.
O=C(NC(c1ccccc1)c1ccc2ccccc2n1)C1CCN(Cc2cccc(C(F)(F)F)c2)CC1 (centres undefined),/,7.3µM,.,?,6.5µM,.
CCCCCCSc1ccc(-c2nc3ccc(C)cn3c2NCCCC)cc1OC,/,12µM,.,.,9.2µM,.
Cc1ccc(N/C=C(/C#N)c2ccsc2)cc1,.,.,.,.,.,.
COc1cc(CN2CCC(C(=O)NC(c3ccc(F)cc3)c3ccc4ccccc4n3)CC2)cc(OC)c1 (centres undefined),/,3.66µM,.,.,2.91µM,.
COc1ccc(C2=NN(C(=O)CSc3nccn3C)C(c3ccco3)C2)cc1 (centres undefined),.,18.4µM,.,.,?,.
CC(=O)c1ccc(NS(=O)(=O)c2ccc(Br)s2)cc1,.,.,/,/,.,/
O=C(O)c1cc(=O)c2ccccc2[nH]1,.,0.058µM!,.,.,.,.
COC(=O)[C@H](CCSC)NC(=O)NCCC1=CCCCC1,.,.,.,.,.,.
COc1ccc(OCc2nc3ccc(S(=O)(=O)Nc4ccccc4Cl)cc3[nH]2)cc1,.,?,.,-51,?,?
COc1c(C)cc(C(=O)C2CCCN(C(=O)c3snnc3C)C2)cc1C (centres undefined),/,.,.,.,.,.
SMILES,TDP1 inh,TDP1 cell CPT,CtBP-E1A inh,IL1B secr inh,TDP1 cell noCPT,Six1-Eya2 inh
Cc1cc2c(cn1)C(CCC#N)(CCC#N)c1ccccc1-2,.,.,.,.,.,.
Cc1cc(C)n(CCc2nc(-c3cc4ccccc4o3)cs2)n1,.,18.4µM,.,.,18.4µM,.
Cc1c(/C=N/NC(N)=O)c2ccccn2c1C(=O)c1ccc(F)cc1,.,?,.,-70.1,9.2µM,?
CCn1c(COc2ccc3c(c2)OCO3)nnc1SCC(=O)c1ccccc1,.,?,.,.,?,.
CNc1ccc(/C=C/c2ccnc3ccccc23)cc1,/,11µM,/,/,16µM,/
OCCN(Cc1ccccc1)CC1CC=CCC1 (centres undefined),.,.,.,.,.,.
CC(=O)Nc1ccccc1C(=O)C(=O)Nc1cccc(C(=O)NCC2CCCO2)c1 (centres undefined),.,.,.,.,.,.
Fc1ccc(CSc2ncnc3c2ncn3C2CCCCO2)cc1 (centres undefined),/,?,.,.,?,.
Cc1ccc(CN(c2ccc(C(=O)Nc3ccc4c(c3)OCO4)cc2)S(C)(=O)=O)cc1,.,.,.,.,.,.
CC1CCCCC1Nc1ncnc2sccc12 (centres undefined),.,18µM,.,.,?,.
Cc1ccc(C(=O)NNC(=O)C2CSC3(C)CCC(=O)N23)cc1 (centres undefined),.,.,.,.,.,.
Cn1c(CBr)c(C(=O)c2ccc([N+](=O)[O-])cc2)c(=O)n(C)c1=O,.,.,.,.,.,.
COc1ccc(NC(=O)c2ccc3c(c2)sc2nc(-c4ccc(OC)cc4)cn23)cc1,.,.,/,/,.,/
CCCCn1c(SCC(=O)c2ccccc2)nc2ccsc2c1=O,.,?,.,-59,18µM,.
CCCC(=O)O/N=C(\c1ccccc1)c1ccncc1,/,.,/,.,.,.
O=C(Cc1ccc(NC(=O)N2CCCCc3ccccc32)cc1)NCc1ccccc1Br,.,?,/,/,23µM,/
CN(C)C1=NC[C@H](Cc2ccccc2)N1CC1CCCCC1,.,13µM,.,.,12µM,.
COc1cc(CN(C)Cc2cc(=O)oc3cc(C)c(Cl)cc23)ccc1OC(F)F,/,?,.,.,?,.
OCCN1CCN(C(=S)Nc2ccccc2)CC1,.,.,.,.,.,.
COc1ccccc1OCc1ccc(C(=O)Nc2cc(OC)c(OC)c(OC)c2)o1,.,?,.,?,?,.
